# miR-122 inh: miR-122 sensor activation; 0.14% of 340,000 active; Huh7 psiCHECK-miR122 Renilla luciferase sensor, 48 h; activation, % at 12.5 µM; AID 623901;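 active means mean activation of 30% or more, with every replicate also reaching 30%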;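 further: higher luciferase signal means stronger suppression of miR-122 activity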
# Numbers stand for hits; i = inactive. The entries come from a sample that favours hits as a whole.
SMILES,miR-122 inh
C[C@H]1CN([C@@H](C)CO)S(=O)(=O)c2ccc(-c3cncnc3)cc2O[C@@H]1CN(C)C(=O)Cc1cccnc1,i
C[C@@H]1CN([C@@H](C)CO)C(=O)c2cc(C#CCc3ccccc3)cnc2O[C@@H]1CN(C)CC1CCOCC1,i
CC(C)C#Cc1ccc2c(c1)O[C@H](CN(C)Cc1ccncc1)[C@@H](C)CN([C@H](C)CO)S2(=O)=O,i
C[C@H](CO)N1C[C@H](C)[C@@H](CN(C)Cc2ccc(C(F)(F)F)cc2)Oc2ccc(N(C)C)cc2C1=O,i
COc1ccc(CN(C)C[C@@H]2OCCCC[C@H](C)Oc3ccc(NC(=O)Nc4ccc(C(F)(F)F)cc4)cc3C(=O)N([C@H](C)CO)C[C@H]2C)cc1,32
CCCNC(=O)N(C)C[C@H]1Oc2ncc(C#CC(C)C)cc2C(=O)N([C@H](C)CO)C[C@@H]1C,i
CO[C@@H]1CN(C)C(=O)c2cc(NC(=O)NC(C)C)ccc2OC[C@@H](C)N(C(=O)NC(C)C)C[C@H]1C,i
CCCCCCCCCn1c2c(c(=N)c3c1CCC3)CCC2,47
COc1ccccc1S(=O)(=O)N(C)C[C@@H]1Oc2cc(/C=C/c3ccccc3)ccc2S(=O)(=O)N([C@H](C)CO)C[C@@H]1C,i
CCCNC(=O)C[C@H]1CC[C@H]2[C@H](COc3ccc(NC(=O)Cc4cccs4)cc3C(=O)N2C)O1,i
COCC(=O)N(C)C[C@@H]1Oc2cc(C#CC3CC3)ccc2S(=O)(=O)N([C@H](C)CO)C[C@@H]1C,i
CNC[C@H]1Oc2cc(C#CCC3CCCC3)ccc2S(=O)(=O)N([C@@H](C)CO)C[C@@H]1C,i
C[C@@H]1CN([C@H](C)CO)S(=O)(=O)c2ccc(-c3cccc(C(=O)N(C)C)c3)cc2O[C@H]1CN(C)C(=O)Nc1ccccc1,i
COc1ccccc1NC(=O)N(C)C[C@H]1Oc2ncc(C#CCC(C)C)cc2C(=O)N([C@@H](C)CO)C[C@H]1C,i
C[C@H](CO)N1C[C@H](C)[C@@H](CN(C)C(=O)Nc2cc(F)ccc2F)Oc2cc(-c3ccc(C#N)cc3)ccc2S1(=O)=O,i
CCCN1C[C@@H](C)[C@H](OC)CN(C)C(=O)c2ccc(NS(C)(=O)=O)cc2OC[C@@H]1C,i
C[C@H]1CN([C@@H](C)CO)C(=O)c2cc(C#CCC3CCCC3)cnc2O[C@@H]1CN(C)CC1CCOCC1,i
C[C@H]1CN([C@@H](C)CO)S(=O)(=O)c2ccc(C#CCN(C)C)cc2O[C@@H]1CN(C)C(=O)CN(C)C,i
C[C@H](CO)N1C[C@H](C)[C@@H](CN(C)Cc2ccc(Oc3ccccc3)cc2)Oc2ncc(-c3cccnc3)cc2C1=O,i
Cc1cc2[nH]c3c4ccccc4nc(C)c3c2cc1C,72
C[C@H]1CN([C@@H](C)CO)S(=O)(=O)c2ccc(C#Cc3ccncc3)cc2O[C@H]1CN(C)C(=O)c1ccncc1,i
C[C@H]1CN([C@@H](C)CO)S(=O)(=O)c2ccc(-c3ccncc3)cc2O[C@@H]1CN(C)C(=O)C1CC1,i
C[C@@H]1CN([C@H](C)CO)C(=O)c2cc(-c3cncnc3)cnc2O[C@@H]1CN(C)Cc1cncnc1,i
CCCN1C[C@@H](C)[C@@H](OC)CN(C)C(=O)c2ccc(NC(=O)COC)cc2OC[C@@H]1C,i
C[C@H]1CN([C@@H](C)CO)C(=O)c2cc(-c3ccccc3)cnc2O[C@H]1CN(C)C(=O)c1cccnc1,i
SMILES,miR-122 inh
CO[C@H]1CN(C)C(=O)c2cc(NC(=O)Nc3ccccc3)ccc2OC[C@H](C)NC[C@H]1C,i
CC(C)C#Cc1cnc2c(c1)C(=O)N([C@H](C)CO)C[C@H](C)[C@@H](CN(C)C(=O)CC1CC1)O2,i
CC(C)c1ccc(NC(=O)C[C@H]2CC[C@H]3[C@@H](COc4ccc(NC(=O)Nc5ccc(F)c(F)c5)cc4C(=O)N3C)O2)cc1,45
O=C(CCCCCCC(=O)Nc1ccccc1)NO,i
CCC(=O)Nc1cccc(C(=O)/C=C/c2ccccc2)c1,35.9
C[C@@H]1CN([C@@H](C)CO)C(=O)c2cc(C#CC(C)(C)O)cnc2O[C@H]1CN(C)C(=O)C1CC1,i
COc1ccc(-c2cnc3c(c2)C(=O)N([C@@H](C)CO)C[C@@H](C)[C@H](CN(C)Cc2ccccn2)O3)cc1,i
O=[N+]([O-])c1ccc(/C=N/n2cnc3ccccc32)s1,48
C[C@@H]1CN([C@@H](C)CO)C(=O)c2cccc(NC(=O)c3ccncc3)c2O[C@@H]1CN(C)C,i
C/C=C/c1ccc2c(c1)O[C@H](CN(C)C(=O)c1cnccn1)[C@H](C)CN([C@H](C)CO)S2(=O)=O,32.9
C[C@@H]1CN([C@H](C)CO)S(=O)(=O)c2ccc(C#Cc3ccccc3F)cc2O[C@@H]1CN(C)C(=O)Cc1ccncc1,52.1
C[C@@H]1CN([C@@H](C)CO)S(=O)(=O)c2ccc(C#Cc3cccnc3)cc2O[C@@H]1CN(C)CC1CCOCC1,i
Cc1ccccc1-c1ccc2c(c1)O[C@@H](CN(C)C(=O)Nc1ccc(F)cc1)[C@@H](C)CN([C@@H](C)CO)S2(=O)=O,37.7
CCCNC(=O)C[C@@H]1CC[C@@H]2[C@@H](COc3ccc(NC(=O)Nc4ccccc4F)cc3C(=O)N2C)O1,50
CCCNC(=O)C[C@@H]1CC[C@H]2[C@H](COc3ccc(NC(=O)Nc4ccccc4F)cc3C(=O)N2C)O1,i
O=C1CC(c2ccco2)CC(O)=C1C=Nc1cc(Cl)ccc1O (stereo not drawn),31
COC(=O)c1ccc(NS(=O)(=O)c2cc(C)ccc2OC)cc1,i
CCCC#Cc1ccc2c(c1)O[C@@H](CN(C)C(=O)CC)[C@H](C)CN([C@@H](C)CO)S2(=O)=O,i
C[C@H]1CN([C@@H](C)CO)C(=O)c2cc(-c3ccc(F)cc3)cnc2O[C@@H]1CN(C)Cc1ccc(C(=O)O)cc1,i
C[C@@H]1CN([C@H](C)CO)C(=O)c2cc(C#Cc3cccnc3)cnc2O[C@@H]1CN(C)Cc1ccncc1,i
C[C@@H]1CN([C@@H](C)CO)C(=O)c2cccc(NS(=O)(=O)c3ccccc3)c2O[C@@H]1CN(C)Cc1ccc(C(=O)Nc2ccccc2N)cc1,i
CCCNC(=O)N1[C@@H]2CN(C(=O)c3ccccc3)c3ccccc3[C@@H]2[C@@H]1CO,36
COc1cccc(-c2cnc3c(c2)C(=O)N([C@H](C)CO)C[C@H](C)[C@@H](CN(C)Cc2ccccc2)O3)c1,i
COc1ccc(CN(C)C[C@H]2OCCCC[C@H](C)Oc3ccc(NC(=O)Nc4ccc(C(F)(F)F)cc4)cc3C(=O)N([C@@H](C)CO)C[C@@H]2C)cc1,31
Cc1ccc(S(=O)(=O)N(C)C[C@@H]2Oc3cc(C#CC4CCCC4)ccc3S(=O)(=O)N([C@@H](C)CO)C[C@H]2C)cc1,i
CC(C)CC#Cc1cnc2c(c1)C(=O)N([C@H](C)CO)C[C@@H](C)[C@H](CN(C)Cc1ccc(F)cc1)O2,i
COc1cccc(C#Cc2ccc3c(c2)O[C@@H](CN(C)S(=O)(=O)c2ccccc2F)[C@@H](C)CN([C@@H](C)CO)S3(=O)=O)c1,i
C[C@H](O)C#Cc1ccc2c(c1)O[C@H](CN(C)C(=O)c1ccncc1)[C@H](C)CN([C@@H](C)CO)S2(=O)=O,i
C[C@H]1CN([C@@H](C)CO)S(=O)(=O)c2ccc(C#CC3CC3)cc2O[C@@H]1CN(C)Cc1ccccn1,i

# Screens from PubChem.
